The campaign covered roughly 340,000 compounds. About 2,100 (0.62%) were called active.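 The calls were made as follows: active = first-screen hits whose inhibition reached a set limit at any dose in the follow-up dose series; inconclusive = inhibition above the set first-screen limit but never retested; inactive = the rest.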 Not all results are given here. Results with a measured potency or affinity are listed apart.
Biological target: Rac GTPase-activating protein 1 (Homo sapiens) (UniProt Q9H0H5)
Assay: blockers of MgcRacGAP-driven Rac1 GTP hydrolysis – biochemical, ADP Hunter fluorescence, primary and confirmatory, confirmation (AID 624330);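 also: fluorescence reports GDP produced by GAP-driven GTP hydrolysis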
Conditions: MgcRacGAP-stimulated Rac1 GTP hydrolysis, at 30 µM, stronger effect = higher value, GST-tagged Rac1 F28L mutant substrate

Sequence of Rac GTPase-activating protein 1 (Homo sapiens) (Q9H0H5 whole entry, looked up): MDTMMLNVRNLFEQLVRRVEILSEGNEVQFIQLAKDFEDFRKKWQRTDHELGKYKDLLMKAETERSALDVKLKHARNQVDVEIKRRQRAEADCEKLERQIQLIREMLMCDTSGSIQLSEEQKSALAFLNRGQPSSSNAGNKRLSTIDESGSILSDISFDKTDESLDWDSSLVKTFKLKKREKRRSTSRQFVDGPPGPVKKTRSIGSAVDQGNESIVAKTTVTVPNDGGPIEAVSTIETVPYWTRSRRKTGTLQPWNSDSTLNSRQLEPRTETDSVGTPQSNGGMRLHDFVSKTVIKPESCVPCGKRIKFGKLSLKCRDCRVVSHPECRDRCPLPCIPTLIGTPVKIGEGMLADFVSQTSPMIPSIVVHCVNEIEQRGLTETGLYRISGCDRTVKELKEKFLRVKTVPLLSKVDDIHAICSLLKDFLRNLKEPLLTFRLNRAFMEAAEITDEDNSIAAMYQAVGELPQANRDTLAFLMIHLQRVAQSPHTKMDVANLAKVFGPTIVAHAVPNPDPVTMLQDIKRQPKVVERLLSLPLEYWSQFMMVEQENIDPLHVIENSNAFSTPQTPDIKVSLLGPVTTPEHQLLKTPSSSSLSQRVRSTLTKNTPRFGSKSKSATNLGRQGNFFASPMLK

inhibition, inactive:
CCC(=NOCc1ccccc1)C(=O)NNS(=O)(=O)c1ccc(C)cc1 0.04%, COc1ccc(/C=N/NC(=O)c2ccc(-c3ccccc3)cc2)cc1O 25.4%, COc1cc(C(=O)N/N=C/c2cn(Cc3cccc(F)c3)c3ccccc23)ccc1O 28.6%, COc1cc(C=NNc2nc3c([nH]2)c(=O)n(C)c(=O)n3C)ccc1O 12.7%, O=C(N/N=C/c1ccc(F)cc1)c1ccc(-n2cnnn2)cc1 -4.33%, O=C(N/N=C/c1cccc(O)c1)c1ccc(-n2cnnn2)cc1 1.77%, COc1cc(C(=O)N/N=C/c2ccc(OC(=O)c3ccccc3)c(OC)c2)ccc1O 25.2%, Nc1ccc(C(=O)N/N=C/c2cn(Cc3ccccc3)c3ccccc23)cc1 0.58%, COc1cc(/C=N/Nc2ccccc2C(F)(F)F)ccc1O 20.2%, CCn1c(CNC(=O)c2ccco2)nnc1SCC(=O)c1ccccc1 13.1%, CCN(CC)S(=O)(=O)c1cccc(NC(=O)C(=O)c2c(-c3ccccc3)cc3ccccn23)c1 9%, O=C(/C=C/c1ccc(Cl)cc1)N1CCN(Cc2ccccc2)CC1 10.8%, CC(Oc1ccc(Br)cc1)C(=O)Nc1ccc(S(=O)(=O)Nc2nccs2)cc1 (stereo not given) 3.41%, COc1ccc(/C=N/NC(=O)c2cc[n+]([O-])cc2)cc1 2.43%, COc1ccc(NS(=O)(=O)c2cccc(C(=O)N/N=C/c3ccc(O)cc3)c2)cc1 16.4%, COc1ccc(NS(=O)(=O)c2cccc(C(=O)NN=Cc3ccc(OC)c(O)c3)c2)cc1 22.5%, Cn1c(N/N=C\c2cccc(O)c2)cc(=O)n(C)c1=O 11.6%, COc1cc(/C=N/Nc2ccccc2)ccc1O 13%, COc1ccc(/C=N/NC(=O)c2cc[n+]([O-])cc2)cc1OC 1.48%, COc1cc(C=NCc2ccccc2)ccc1O 15.5%, COc1ccc(/C=N/Nc2cc(=O)n(C)c(=O)n2C)cc1OC 1.57%, Cc1ccc(C(=O)N2CCN(S(=O)(=O)c3ccc(C)c([N+](=O)[O-])c3)C2)cc1 6.42%, O=S(=O)(c1ccc(-c2csc(=Nc3ccccc3)n2CCCN2CCOCC2)cc1)N1CCOCC1 3.34%, CCCCCCCNC(=O)C1(CC2CC(c3ccc(Cl)cc3)=NO2)CCN(C(=O)Cc2ccc(F)cc2)CC1 (stereo not given) 4.28%, Fc1ccc(CN2CCCN(Cc3nc(-c4ccc5c(c4)OCO5)no3)CC2)cc1 7.98%
